According to PubChem BioAssay AID492993 (Johns Hopkins Ion Channel Center, 2010):
Out of some 4,900 compounds screened, about 200 (4.1%) were called active.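 The calls were made as follows: active = thallium signal drop more than 5 SD beyond the mean of the no-compound control wells, seen in both duplicate plates; inactive = the rest.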 Many of the other results were omitted from the sample, so actives are more common in it than they were.

Target: Inward rectifier potassium channel 2 (Mus musculus) (UniProt P35561)
Experiment: off-target Kir2.1 potassium flux block – cell-based, HEK293, thallium flux, selectivity assay for KCNK9 modulator project, confirmation (AID 492993);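 as to inhibition: signal is fluorescence rise after thallium addition divided by baseline fluorescence; plate controls were assay buffer only for no effect and full block by chlorpromazine control for full effect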
Details: Kir2.1 cells, FluxOR thallium flux fluorescence, at 10 µM; hits give high values

Chain of Inward rectifier potassium channel 2 (Mus musculus) (P35561 whole entry, looked up): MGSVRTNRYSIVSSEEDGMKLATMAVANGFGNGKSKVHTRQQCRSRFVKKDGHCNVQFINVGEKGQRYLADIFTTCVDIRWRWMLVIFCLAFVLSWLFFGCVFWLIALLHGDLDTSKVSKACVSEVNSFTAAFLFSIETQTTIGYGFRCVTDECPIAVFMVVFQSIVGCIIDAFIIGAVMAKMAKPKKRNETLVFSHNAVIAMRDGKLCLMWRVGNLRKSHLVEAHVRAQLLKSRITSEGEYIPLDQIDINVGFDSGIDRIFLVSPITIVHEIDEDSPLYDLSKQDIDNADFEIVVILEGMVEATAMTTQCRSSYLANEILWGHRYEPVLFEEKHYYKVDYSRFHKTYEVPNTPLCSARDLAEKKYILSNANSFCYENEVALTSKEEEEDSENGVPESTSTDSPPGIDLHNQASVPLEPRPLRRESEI

SMILES	inhibition
CCOC(=O)C1SC2(C(F)(F)C(F)F)CC1(O)c1c(c(OC)c3occc3c1OC)O2 (stereo not given)	inactive
CC(C)(C)c1ccc(OC(=O)N2CCCCC2)cc1	inactive
CC(C)(C)c1ccc(CN2C(=O)CN=C(c3ccccc3)c3ccccc32)cc1	inactive
CCCCCCCCCCCCn1ccc(=N)cc1	75% (active)
CCCCCCN=C(CC)c1c(O)n(CCCC)c(=O)[nH]c1=O	inactive
